Screening results: PubChem BioAssay, several laboratories
aSyn 5UTR inh: MLPCN primary screen, SNCA 5' untranslated region; alpha-synuclein 5'UTR reporter, inhibitor activity; inhibition, % (tested at 7.5 µM); hit rate 0.82% among 300,000; AID 1813, 2009; in the data active means inhibition above about 60%;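 further: H4 neuroglioblastoma cells stably carrying SNCA 5'UTR luciferase fusion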
BaF3 parental: parental Ba/F3 cell viability inhibition, counter-screen for JAK2V617F inhibitor project, murine pro-B, CellTiter-Glo luminescence; CellTiter-Glo ATP luminescence; inhibition, % at 5.6 µM; hit rate 1.1% among 220,000;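 active means inhibition above a per-campaign cutoff, the mean inhibition of all tested compounds plus 3 SD, cut at about 27% in these data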
Ba/F3 V617F tox: reduced viability of JAK2V617F-dependent Ba/F3 cells, primary screen, JAK2V617F inhibitor project, cell-based, Ba/F3 EpoR-JAK2V617F, luminescence; ATP luminescence; inhibition, % at 5.6 µM; hit rate 1.1% among 220,000;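 active means inhibition above the campaign mean plus 3 SD over all tested compounds, cut at about 24% in these data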;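 further: cytokine-independent growth of Ba/F3 cells driven by EpoR plus mutant JAK2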
KLF5 inh: KLF5 expression inhibitors, primary screen, DLD-1 cells, luminescence. DLD-1 KLF5 promoter-luciferase reporter. inhibition, % at 5 µM. hit rate 0.23% among 290,000. AID 1700, 2009;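 active means inhibition above a per-plate limit of that plate's mean compound inhibition plus 3 SD, cut at about 60% in these data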;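 further: higher means less KLF5 promoter-driven luciferase light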
APP 5UTR inh: inhibitors of APP translation via 5'UTR reporter, primary screen, APP 5'UTR luciferase, SH-SY5Y cells. SH-SY5Y APP 5'UTR-luciferase reporter, luminescence. inhibition, % at 2 µM. hit rate 0.82% among 190,000. AID 1285, 2008;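 active means inhibition above a set limit, derived from the sample mean plus 3 SD, cut at about 45% in these data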
IEC-6 tox: cytotoxicity in IEC-6 intestinal epithelial cells, primary screen, cytotoxicity control for KLF5 inhibitor project, cell-based, luminescence; IEC-6 cytotoxicity, luminescence viability; inhibition, % at 5 µM; hit rate 0.78% among 290,000; in the data active means inhibition above about 22%
Of the large screens only hits and unclear results are named; the others gave an inactive call. This is a sample that favours compounds with a hit; in the whole collection about 2.2% have one here.

CC(C)(CNC(=O)c1ccccc1NS(C)(=O)=O)N1CCCCC1	none (no result: BaF3 parental, Ba/F3 V617F tox, APP 5UTR inh)
O=C(COc1ccc2c(c1)oc(=O)c1ccccc12)NCCN1CCOCC1	none (no result: BaF3 parental, Ba/F3 V617F tox, APP 5UTR inh)
COc1ccc(/C=C2\SC(=S)N(CCC(=O)NCCCn3ccnc3)C2=O)cc1	none (no result: BaF3 parental, Ba/F3 V617F tox, APP 5UTR inh)
CCn1c(SCC(=O)NC2CCCCC2)nnc1-c1ccco1	none (no result: BaF3 parental, Ba/F3 V617F tox, APP 5UTR inh)
Cc1nn(-c2ccccc2Cl)c(Cl)c1/C=N/Nc1nc2ccccc2s1	aSyn 5UTR inh 69
NNC(=O)c1nn(-c2ccccc2)cc1O	aSyn 5UTR inh 83
COc1cc([C@@H]2c3cc4c(cc3[C@@H](O[C@@H]3O[C@@H]5CO[C@@H](C)O[C@H]5[C@H](O)[C@H]3O)[C@H]3COC(=O)[C@H]23)OCO4)cc(OC)c1O	none (no result: BaF3 parental, Ba/F3 V617F tox, KLF5 inh, APP 5UTR inh, IEC-6 tox)
CCn1c(SCc2ccccc2Cl)nc2nc3c(cc2c1=O)CCCC3	APP 5UTR inh 70.3
CCOC(=O)c1cnc(-n2nc(C)cc2C)nc1NCc1ccccc1	none
C(=N\Nc1nc2ccccc2s1)/c1ccccn1	aSyn 5UTR inh 101 (no result: APP 5UTR inh)
CCOC(=O)Cc1ccc(NC(=O)c2ccc(C(C)(C)C)cc2)cc1	aSyn 5UTR inh 104, APP 5UTR inh 71
CCOc1ccc(C(=O)Nc2cc(C)ccn2)cc1	aSyn 5UTR inh 65
CC(=O)Nc1ccc(/C=N/Nc2nc3ccccc3[nH]2)cc1	none
CC(C)c1ccc(NC(=O)CCNC(=O)Cn2cnc3ccccc3c2=O)cc1	none (no result: BaF3 parental, Ba/F3 V617F tox, APP 5UTR inh)
CS(=O)(=O)N(CC(=O)N1CCc2ccccc2C1)c1ccc2c(c1)OCO2	BaF3 parental 92.8
CN(C)c1ccc(C(=O)c2ccccc2C(=O)O)cc1[N+](=O)[O-]	none
Cc1nc2ccccn2c1-c1csc(NCc2ccco2)n1	none
N/C(=N\OC(=O)c1ccc([N+](=O)[O-])cc1)c1cccnc1	none
c1cn(CCCNC2=NCCCCC2)cn1	BaF3 parental 91
Fc1ccc(NC(=S)N2CCc3ccccc3C2)c(F)c1	BaF3 parental 39.4
CC1(c2ccc(OC(F)F)cc2)NC(=O)N(CC(=O)c2ccc3c(c2)OCO3)C1=O (centres undefined)	none (no result: BaF3 parental, Ba/F3 V617F tox, KLF5 inh, APP 5UTR inh, IEC-6 tox)
CCc1cc2c(=O)n(Cc3ccco3)c(SCc3c(C)noc3C)nc2s1	APP 5UTR inh 50
Cc1ccc2c(c1)C=CC(C#N)N2C(=O)c1ccccc1 (centres undefined)	BaF3 parental 35.9, Ba/F3 V617F tox 78.4, APP 5UTR inh 93.9, IEC-6 tox 40.1
C[N+](C)(C)CCN(Cc1ccc(Cl)cc1)c1ccccn1	BaF3 parental 29, Ba/F3 V617F tox 33
CCN(c1ccc(NC(=O)COC(=O)CCc2cc(OC)c(OC)c(OC)c2)cc1)C(C)C	BaF3 parental 80
O=S1(=O)Nc2c(ccc3cccnc23)-c2ccccc21	APP 5UTR inh 60, IEC-6 tox 67
Clc1ccc(-c2c[n+](Cc3cccc(Cl)c3)c3n2CCC3)cc1	BaF3 parental 64, Ba/F3 V617F tox 77
Clc1ccc(Cn2c(/C=C/c3ccco3)nc3ccccc32)cc1	BaF3 parental 27
Cc1cc(OCCSc2nnc(-c3cccs3)n2C)ccc1Cl	none
CCOC(=O)C(C)Oc1cccc2c(=O)n(CC(=O)NCc3ccc4c(c3)OCO4)ccc12 (centres undefined)	aSyn 5UTR inh 65, BaF3 parental 42, Ba/F3 V617F tox 59
O=C(Nc1ccc(F)cc1)c1oc2ccccc2c1NC(=O)C1CC1	none (no result: BaF3 parental, Ba/F3 V617F tox, APP 5UTR inh)
O=C1Nc2cccnc2N(C(=O)CCl)c2ccccc21	none (no result: BaF3 parental, Ba/F3 V617F tox, APP 5UTR inh)
Cc1cccc(N2CC(O)(c3cccs3)[N+]3=C2CCCC3)c1 (centres undefined)	BaF3 parental 36, Ba/F3 V617F tox 26
CCOC(=O)C1=C(N)n2c(s/c(=C\c3cccs3)c2=O)=C(C(=O)OCC)C1c1cccs1 (centres undefined)	BaF3 parental 54, Ba/F3 V617F tox 42
C/C(CC(=O)N1CCCC1)=N\NC(=O)c1cc2ccccc2cc1O	none (no result: APP 5UTR inh)
O=C(NN=C1CCCC1)c1n[nH]c2c1CCCC2	APP 5UTR inh 92.0
Cc1cc(NC(=O)COC(=O)c2cc([N+](=O)[O-])ccc2N2CCOCC2)ccc1Br	none (no result: BaF3 parental, Ba/F3 V617F tox, KLF5 inh, APP 5UTR inh, IEC-6 tox)
COC(=O)c1c(NC(=O)c2ccc(OC(C)C)cc2)sc2c1CC(C)(C)NC2(C)C	aSyn 5UTR inh 103
Cc1ccc(C2=NN(C(=O)CCCC(=O)O)C(c3ccc4c(c3)OCO4)C2)cc1 (centres undefined)	none (no result: BaF3 parental, Ba/F3 V617F tox, APP 5UTR inh)
COc1ccc(/C=C/C(=O)Nc2ccc(OC)nc2)cc1	none
CC(C)c1ccc(/C=C2\SC(=S)N(CCC(=O)NCCCn3ccnc3)C2=O)cc1	aSyn 5UTR inh 98 (no result: BaF3 parental, Ba/F3 V617F tox, APP 5UTR inh)
COc1ccc(OCC(O)CN2CCC(CN3C(=O)c4cccc5cccc(c45)C3=O)CC2)cc1 (centres undefined)	none (no result: BaF3 parental, Ba/F3 V617F tox, KLF5 inh, APP 5UTR inh, IEC-6 tox)
CC(C)[C@H](NC(=O)N1CCn2c1nc1ccccc12)C(=O)NC1CCCCC1	none (no result: BaF3 parental, Ba/F3 V617F tox, APP 5UTR inh)
CCOC(=O)Cc1cnc(NC(=O)CSc2nc3ncnc(N)c3[nH]2)s1	none
CC(=O)n1cc(Nc2ccccc2C(=O)O)c2ccccc21	none
NC(=O)COC(=O)c1ccccc1Nc1ccc(SC(F)F)cc1	none
CC1CSc2n(-c3cccc(C(F)(F)F)c3)cc(-c3ccccc3)[n+]21 (centres undefined)	BaF3 parental 84, Ba/F3 V617F tox 56
Cc1ccc(Nc2cc(C)nn2-c2nc(C)cc(C)n2)cc1	IEC-6 tox 30
Cc1ccc(OCC(=O)OCc2nc3scc(-c4ccccc4)c3c(=O)[nH]2)cc1C	none (no result: BaF3 parental, Ba/F3 V617F tox, KLF5 inh, APP 5UTR inh, IEC-6 tox)
O=C(Nc1ccc([N+](=O)[O-])cc1)c1ccc(Cn2cc([N+](=O)[O-])cn2)cc1	aSyn 5UTR inh 78.6, BaF3 parental 46.2, Ba/F3 V617F tox 45.7
Cc1ccc(NC(=O)CN2C(=O)N/C(=C\c3cccnc3)C2=O)cc1	APP 5UTR inh 54
CSc1ccccc1NC(=O)Cn1nc([N+](=O)[O-])cc1C	none
